High-throughput results: PubChem, several laboratories
Sampled rows, rich in hits. Any-hit rate of the full collection: about 3.7%.
PfHsp90 set2 – reduces growth (ATP signal) of yeast expressing P. falciparum Hsp90 | inhibition, % at 9.4 µM | S. cerevisiae expressing PfHsp90, BacTiter-Glo ATP, 48 h; yeast lacking PDR1 and PDR3 efflux regulators | 310,000 tested, 0.32% active;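 active = every replicate shows inhibition above about 80%, whatever the replicate mean, limit read from the data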
TIM10 inh – TIM10 yeast growth inhibition. S. cerevisiae TIM10 strain growth, BacTiter-Glo luminescence, 24 h. 330,000 tested, 1.4% active. inhibition, % at 10 µM. AID 463195;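 active = inhibition of 40% or more at the single tested concentration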;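 note: wild-type TIM10 isogenic control strain grown at permissive 25 °C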
Rce1 inhib – inhibitors of yeast Ras-converting enzyme; calls only; yeast membranes, quenched prenylated peptide cleavage fluorescence; AID 2563; 290,000 tested, 0.27% active;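 active = fall in fluorescence gain of 50% or more versus controls, with final raw signal at or below 3038400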
Target sequence (Q03530 whole entry, looked up): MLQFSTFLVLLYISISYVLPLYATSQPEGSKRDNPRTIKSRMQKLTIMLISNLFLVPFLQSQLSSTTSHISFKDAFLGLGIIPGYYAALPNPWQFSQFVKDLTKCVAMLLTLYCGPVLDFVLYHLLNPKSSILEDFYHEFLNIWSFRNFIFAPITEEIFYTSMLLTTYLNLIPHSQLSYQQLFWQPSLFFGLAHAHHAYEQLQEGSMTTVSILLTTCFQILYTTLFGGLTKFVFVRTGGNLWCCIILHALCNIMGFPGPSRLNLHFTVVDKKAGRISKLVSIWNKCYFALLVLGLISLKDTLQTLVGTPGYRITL
tim23-1 inh – growth inhibitors of tim23-1 mutant yeast; inhibition, % at 20 µM; 330,000 tested, 1.3% active; S. cerevisiae tim23-1 growth, BacTiter-Glo luminescence, 24 h;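 active = growth inhibition of the mutant yeast at or above 50%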;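 note: temperature-sensitive mutant grown at 25 °C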
tim10-1 inh – inhibits growth of tim10-1 mutant yeast. inhibition, % at 20 µM. S. cerevisiae tim10-1 ts strain growth, BacTiter-Glo, 24 h. 330,000 tested, 2.2% active;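 active = inhibition of at least 40%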;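 note: mutant grown at 25 °C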
tim10-1 confirm – tim10-1 yeast growth inhibition, confirmed | shares compounds with tim10-1 inh | 7,400 tested, 56% active | S. cerevisiae tim10-1 ts strain growth, BacTiter-Glo, 24 h | AID 463213 | inhibition, % at 20 µM;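 active = inhibition of yeast growth at or above a set limit in either of two repeat tests at 20 µM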;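 note: tim10-1 mutant grown at permissive 25 °C to find synthetic lethal compounds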
Large screens that a line does not name were inactive (follow-up assays come after a bar, where shown).

CN1CCN(CC(=O)c2cc(C(C)(C)C)c(O)c(C(C)(C)C)c2)CC1	tim10-1 inh 44 | tim10-1 confirm inactive
CSc1nnc(-c2ccc(F)cc2)o1	none
CN1C(=O)C2(c3ccccc31)N(C)CC(c1ccccn1)C21SC(=S)N(Cc2ccco2)C1=O (configuration not stated)	tim10-1 inh 47 | tim10-1 confirm inactive
CCc1ccc(C(C)NC(=O)c2ccncc2)cc1 (configuration not stated)	none
COc1cc(OC)c(/C=C2\C(=O)Nc3ccccc32)c(OC)c1	none (no result: PfHsp90 set2, Rce1 inhib)
Cc1cccc(Nc2c([N+](=O)[O-])c(=O)n(C)c3ccccc23)c1	none
C/C(=N\NC(N)=S)C12CC3CC(CC(C3)C1)C2	tim10-1 inh 43.4 | tim10-1 confirm inactive
O=C1CN(S(=O)(=O)c2ccc(Cl)cc2C(F)(F)F)CCN1	none
CN(C(=O)c1ccc(NC(=O)Cc2cccc(NC(=O)C3CCCN(C(=O)CCc4ccccc4)C3)c2)cc1)C1CC1 (configuration not stated)	none (no result: TIM10 inh, Rce1 inhib, tim23-1 inh, tim10-1 inh)
CCC(=O)OC1(C(C)=O)CCC2C3CCC4=CC(=O)CCC4(C)C3CCC21C (configuration not stated)	none (no result: TIM10 inh, Rce1 inhib, tim23-1 inh, tim10-1 inh)
O=C(Nc1ccc2nc3n(c(=O)c2c1)CCCCC3)C(=O)N1CCN(c2ccccc2F)CC1	none
S=C(Nc1cccnc1)NC1CCCCCCC1	tim10-1 inh 50 | tim10-1 confirm 45
Cc1cc(N2CCC(C(=O)NC3CC3)CC2)nc(-c2ccccc2)n1	none (no result: Rce1 inhib)
CCn1c(-c2cc(Br)cc(OC)c2O)nc2cc(S(=O)(=O)N(C)C)ccc21	tim10-1 inh 42.6 (no result: PfHsp90 set2, Rce1 inhib) | tim10-1 confirm inactive
COc1ccc(OC)c2nc(-c3ccc4c(c3)OCO4)ccc12	tim10-1 inh 41 | tim10-1 confirm 34
O=c1c2ccccc2nc2c3ccccc3c(NCCO)nn12	tim10-1 inh 42 | tim10-1 confirm 33
N/C(=N\OC(=O)CCCOc1ccc(Cl)cc1Cl)c1ccccn1	tim10-1 inh 59 | tim10-1 confirm 39
Clc1cc(Br)ccc1OCCOCCN1CCOCC1	none
C=CC(=O)N1C/C(=C/c2ccccc2)C(=O)/C(=C\c2ccccc2)C1	none (no result: TIM10 inh, Rce1 inhib, tim23-1 inh, tim10-1 inh)
CCOc1cc(/C=N/NC(=O)CN2CCCCC2)ccc1OCc1ccccc1	none (no result: Rce1 inhib)
CCOC(=O)c1c(-c2ccc(C)o2)csc1NC(=O)COC(=O)c1cccs1	tim10-1 inh 42 | tim10-1 confirm inactive
CN1CCN(c2ccc(NC(=S)NC(=O)c3cccc4c(Br)cccc34)cc2)CC1	tim10-1 inh 47 | tim10-1 confirm inactive
Cc1nnc(SCC(=O)N2CCC(c3noc4ccc(F)cc34)CC2)s1	none (no result: PfHsp90 set2)
CN(C)c1ccc(CNc2ccccn2)cc1	none
Cc1ccc(S(=O)(=O)N(C)CC(=O)N2CCN(Cc3ccccc3)CC2)cc1	tim10-1 inh 46.6 | tim10-1 confirm inactive
CCOc1ccc(N(Cc2ccc(OC)c(OC)c2)C(=O)c2ccco2)cc1	none
COc1ccc(C(=O)N2CCc3ccccc32)cc1S(=O)(=O)N1CCOCC1	none (no result: Rce1 inhib)
C=CCSc1n[nH]c(-c2cccs2)n1	none
Cc1[nH]n(-c2ccc(Cl)c(Cl)c2)c(=O)c1CCO	tim10-1 inh 43 | tim10-1 confirm inactive
COc1cc(S(=O)(=O)N2CCN(c3ccccc3F)CC2)ccc1Cl	tim10-1 inh 43 | tim10-1 confirm inactive
C/C(=C\c1ccc(C)o1)C(=O)c1c(C)cc(C)[nH]c1=O	none
Cc1ccc(Nc2c(-c3ccco3)nc3nc(C)cc(C)n23)cc1	tim10-1 inh 41 | tim10-1 confirm inactive
CC(C)c1ccc(NC(=O)Nc2cc3sccc3n2C)cc1	tim10-1 inh 42 | tim10-1 confirm inactive
Cn1c(CNC(=O)c2ccc3c(c2)OCO3)nnc1SCC(=O)Nc1ccccc1F	none
Cc1cc(C(=O)NN=C2CCCCCC2)c(C)o1	tim10-1 inh 80.4 | tim10-1 confirm inactive
O=C(Oc1c(-c2ccccc2)c(=O)n2c3c(cccc13)CC2)c1ccco1	tim10-1 inh 46 | tim10-1 confirm inactive
Cc1ccc(-c2ccc(/C=C(\C#N)C(N)=S)n2C)cc1	none
C=C1CCC[C@]2(C)C[C@H]3OC(=O)C(CN4CCCCC4CO)[C@H]3CC12 (some centres not stated)	tim10-1 inh 48 | tim10-1 confirm 37
COC(=O)c1cc2c(C)[nH]c(C)c2cc(C(=O)OC)c1=O	none
CSc1nc2sc3c(c2c(=O)n1CC(C)C)CC(C)(C)OC3	none (no result: PfHsp90 set2)
Cc1sc2nc(CN3CCOCC3)nc(Oc3ccc(NC(=O)c4ccco4)cc3)c2c1C	tim10-1 inh 48 | tim10-1 confirm inactive
Cc1ccnc2c1ccc1ccccc12	none
CCCc1n[nH]c(=S)n1Cc1ccco1	none
CCCCc1ccc(NC(=O)COc2ccc(C(=O)Nc3ccccc3OCC)cc2)cc1	none
C=CCOC(=O)C(C#N)c1nc2ccccc2nc1N1CCCC1 (configuration not stated)	tim10-1 inh 40.6 | tim10-1 confirm inactive
N/N=C1\CCCc2c1[nH]c1ccc([N+](=O)[O-])cc21	none (no result: PfHsp90 set2)
COCCNC(=O)c1c(N)n(/N=C/c2cccs2)c2nc3ccccc3nc12	tim10-1 inh 44 | tim10-1 confirm inactive
Cc1cc(C)c(OCC(=O)Nc2ccccc2N2CCOCC2)c(C)c1	tim10-1 inh 46 (no result: PfHsp90 set2) | tim10-1 confirm 32
CN1CCN(c2ccc(NC(=S)NC(=O)c3cccc4ccccc34)cc2)CC1	none
Cc1cccc(NC(=O)CC2SC(=O)N(c3ccccc3)C2=O)c1 (configuration not stated)	tim10-1 inh 43 | tim10-1 confirm 37
Cc1sc2ncnc(SCC(=O)N3CCC(c4noc5ccc(F)cc45)CC3)c2c1C	tim10-1 inh 50 | tim10-1 confirm inactive
Cc1cc(Br)cc2cn[nH]c12	none (no result: PfHsp90 set2)
S=c1[nH]nc(C23CC4CC(CC(C4)C2)C3)n1Cc1ccco1	tim10-1 inh 40 | tim10-1 confirm inactive
COc1cc(C(=O)NC(=S)Nc2ccc(Cl)cn2)cc(OC)c1OC	tim10-1 inh 42 | tim10-1 confirm inactive
CC(C)(C)c1cc(=O)[nH]c(SCc2ccccc2)n1	tim10-1 inh 41 | tim10-1 confirm inactive
CC1CCCC(N2CCN(S(=O)(=O)c3ccccc3)CC2)C1 (configuration not stated)	none
O=C(N/N=C\c1ccccn1)C1c2ccccc2Oc2ccccc21	tim10-1 inh 43.2 | tim10-1 confirm inactive
CC(C)c1cc(-c2n[nH]c(=S)n2Cc2ccccc2)cs1	tim10-1 inh 47 | tim10-1 confirm inactive
CCNc1ncnc2c1cnn2C1CCCCO1 (configuration not stated)	none (no result: TIM10 inh, Rce1 inhib, tim23-1 inh, tim10-1 inh)
CC(C)c1cccc(C(C)C)c1OC(=O)[C@H]1OC(c2ccc(Br)cc2)=C[C@@H]1c1ccc(Br)cc1	none (no result: Rce1 inhib)
Cc1cccc(N2C(=O)CC(Sc3ncn[nH]3)C2=O)c1 (configuration not stated)	none
COc1ccc(C(=O)Nc2ccccc2N2CCOCC2)cc1Br	tim10-1 inh 40 | tim10-1 confirm inactive
O=C(Nc1ccccc1)NC1(C(=O)NCc2cccs2)CCCCC1	none
